± gives the standard deviation of the averaged measurements. Over roughly 25,000 sequences, “ln(normalized median fluorescence intensity)” has its median near 8.6; the highest 2% begin near 10. Only a selection was taken, and the highest values are over-represented in it overall.
Tested on: PfAP2-EXP AP2 domain (GST-tagged)
Assay: gcPBM binding intensity (ln(normalized median fluorescence intensity)); higher = stronger DNA binding
Procedure, shortened: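 An Agilent 4 × 180k array carrying primer-extended double-stranded 36-bp intergenic genomic probes and negative controls received GST-tagged P. falciparum DNA-binding domains expressed in E. coli, about 25 μg on average, for 1 h. The binding buffer contained 1× PBS, 1% milk, 0.2 mg/ml BSA, 0.5% salmon testes DNA and 0.03% Triton X-100. Binding intensity is the top Masliner-normalised natural-log median intensity across replicate spots of either probe orientation, read after Alexa488 anti-GST antibody staining and a 488 nm scan.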

Sequence	gcPBM binding intensity (ln)
ATACTTTTAAATTGATGTACTTTATTTATAAGGTGA [XGTACX_site6746]	8.38 ± 0.38
AGGTGCAAAAATAAAACATGCAAAAATAAAAATGAA [TGCATGCA_site502]	9.15 ± 0.44
ATATTTTTTTTTTTATGTACTTATTTATAATTATTT [XGTACX_site5279]	8.67 ± 0.37
ATAACAAAATAATAATGTACGTATAAATATAATTTA [XGTACX_site6049]	8.57 ± 0.4
TCTTGTCTACCTTGTATTTAATATTTACATATATAA [TGCATGCA_negctrl_site320]	8.95 ± 0.4
GAATATTCACATACTTGTACATATATATATATATAT [XGTACX_site7302]	10.2 ± 0.68
CATATAATATAATTATGTACATATATAATAATATAC [XGTACX_site5278]	8.47 ± 0.29
ATATATATATATATATGTACACATATATGTGTTTGT [XGTACX_site62]	10.1 ± 0.26
AAAAAAAAAATTAAAACATGCATAAATAAATATATT [TGCATGCA_site866]	8.73 ± 0.37
TTATTTAACGTATTCTCACACATATATATATATAAT [CACACA_site5226]	8.64 ± 0.42
TTTTTTTTTTTTTTTATAGTACATTACCAAAAAAAA [CACACA_negctrl_site1197]	8.27 ± 0.39
GTTTTTTTTATATATTGTACAAATAATATATTATAT [XGTACX_site29]	9.02 ± 0.37
TGAAATGATATATAAACACACATATATATATATATA [CACACA_site3511]	10 ± 0.36
GTAATTTTGAGATGATGTACATATTTTTTCCTTGTC [XGTACX_site4103]	8.78 ± 0.47
TTTTTTTTTTTTTTATGTACGAAAGAAAAGCACATA [XGTACX_site8261]	8.57 ± 0.27
ACAAAAAAAAAGGAAACACACAAAAAAAAAAAATAA [CACACA_site3523]	8.44 ± 0.59
ATATATATATATATATGTACTCATATTTTATTATTT [XGTACX_site898]	10.1 ± 0.3
TATAATCATAAATACACACACATATATATATATATA [CACACA_site5224]	10.2 ± 0.42
TATATATATATATATGTACACACATATATACCTTTC [CACACA_site8854]	10.2 ± 0.26
TATATATATATATATTTTTTTTTTTTATGCACATGG [CACACA_negctrl_site1573]	10.1 ± 0.36
TATTAAAATTAAAAAAAAAAAAAAAAGCAATAAAAA [XGTACX_negctrl_site426]	8.33 ± 0.71
TCCTTGCATTTTAAAACACACAAAAATTAATTGTTA [CACACA_site7152]	8.55 ± 0.32
ATGCAAATGTGCATCACACACACTAATGGGTATGTA [CACACA_site2893]	8.39 ± 0.38

Sequence	gcPBM binding intensity (ln)
TGCATTTATATCTTCACACATATATATATATATATA [CACACA_site4516]	10.2 ± 0.42
TTATGTTCTTTAAAACCACACACCCCCCAACCCCCC [CACACA_site8742]	10.9 ± 0.29
ACCGGTGGAACGTTTTGTACATATATAATAATATAT [XGTACX_site2143]	8.62 ± 0.5
ATATATATATATATGTGTACATATATTAAGATATAT [XGTACX_site1065]	10 ± 0.3
AAAATATATTAAGGCACACACATACAGATATATATA [CACACA_site5951]	8.9 ± 0.37
TGTGTATATTATATGTGTACATATCAATGTTTATAT [XGTACX_site1885]	8.61 ± 0.26
TAGTTACCTTAATATTGTACTTTTCTTTCATATATG [XGTACX_site1309]	8.82 ± 0.38
TAAAGGAGCCTATGAACACACACATGTACTTATATT [CACACA_site9351]	8.56 ± 0.4
TCTCTAACTTTTAATACACACAAATAAATAAATAAA [CACACA_site6245]	8.47 ± 0.35
ATTTAGAAAAATAAAACACACATATAGATGTAAATA [CACACA_site7853]	8.57 ± 0.58
AAAAAGGTTATTGGTACACACATATGTATATATATA [CACACA_site552]	9.3 ± 0.057
ATTTTTTTTCTTTTTTTTTTACATTTTTTTCTTTTT [CACACA_negctrl_site1289]	8.51 ± 0.45
ATTATTAATAATTGTGTGCACAAATATTTATATGCT	8.86 ± 0.092
ATTCTAAATAATAAGAGTACAAATAATATGGAGAAG [XGTACX_site5209]	9.12 ± 0.51
ATATTTTATTTATATACACACACATATATATATTAT [CACACA_site8177]	8.79 ± 0.47
ATCTATGAAAAAGGTACATGCAATAAAGAAACATAT [TGCATGCA_site805]	9.54 ± 0.45
GGCATACACAGACACACACACACACCCACATATATA [CACACA_site591]	8.79 ± 0.4
TCTGTGTTTTTGGGTACACACAAATAGCTTGTATAT [CACACA_site4002]	8.72 ± 0.19
CACAAATAAATACATACACACATATATACTCATATA [CACACA_site4379]	8.37 ± 0.49
TAATGATAAATACATACACACAAAAAATGATATATA [CACACA_site7258]	8.6 ± 0.32
ATGCATATAATTATATGTACATATAAGAAATATATA [XGTACX_site517]	8.71 ± 0.37
AGAAACCTTGTTAGTTAGCATATATATATATATATA [CACACA_negctrl_site372]	10.2 ± 0.49
AATATAAACACAAACACACACATATAGATTTATATA [CACACA_site6263]	8.55 ± 0.38

Sequence	gcPBM binding intensity (ln)
CACAGTGATATAAAAACACACATGAATTCTAATTTC [CACACA_site6884]	8.3 ± 0.21
TTTTTTTTTTTGGTTACACACATTTGTATATTCTCA [CACACA_site134]	8.69 ± 0.49
CTGTATTCATAATTCACACAAATGGTTTATATGAAT [CACACA_site4315]	8.5 ± 0.31
CATATATAAATATATACACACATACATACATACATA [CACACA_site5988]	8.73 ± 0.3
AATAAATATAAATACACACCCATATAAATATAAATA [CACACA_site7264]	8.64 ± 0.51
TTATTATATTAAAATTGTACTTGCTTTCAATATGAT [XGTACX_site5305]	8.23 ± 0.35
ATAATAAAAATATATACATGCATTATTATATATATA [TGCATGCA_site799]	8.97 ± 0.16
TACAAAAAAAAATAAAATACATATATATATATATAT [XGTACX_negctrl_site608]	10.3 ± 0.18
TATATATATAAACACACACACACATATATATATATT [CACACA_site8814]	9.02 ± 0.23
TTTAATTTTCCCTTCACACATAATATATATCTGTAT [CACACA_site5370]	8.7 ± 0.43
TAAGGTAGTTCTGTATCACACACATATATATATATA [CACACA_site8693]	10.1 ± 0.26
TTGTATATATATGGAAAAATATATATATATATATAT [GTGCAC_negctrl_site591]	10.3 ± 0.29
AAAAAAAATTAAAATAAAATATAAATATAAAATATA [GTGCAC_negctrl_site714]	8.23 ± 0.24
TACGATGTTTTAAAATGTACATAAAAGTCACATAAG [XGTACX_site3297]	8.52 ± 0.34
TATAAAATTTTTAAAAGTACATATTTTACATAATAC [XGTACX_site2193]	8.38 ± 0.26
ATCTATATAATATATACACACAAATATACAAAAAAA [CACACA_site1013]	8.64 ± 0.56
TGCAAATTTAACAAAAAAAAAAAAAAAAAAAAAAAA [GTGCAC_negctrl_site64]	7.88 ± 0.45
TATATATATATGTGTACACATGTCGCATTTTTTTAT [CACACA_site4648]	10 ± 0.26
ATATCCTACTTCTAGTGTACATATATGGACTGATGA [XGTACX_site3683]	8.87 ± 0.35
GTATAAAAGTTATATACACACAACAGAATTACATAT [CACACA_site6212]	8.68 ± 0.49
CTTTGTAGTTGGTCCACACACATATCTGGAAGAATA [CACACA_site4834]	8.54 ± 0.39
TTATATGCATAAAAACGTACAAAAATGTATTCATGT [XGTACX_site2215]	8.71 ± 0.38
TATTATTTTAATTATTCACACATTATTATAAAAATT [CACACA_site5538]	8.3 ± 0.33

Sequence	gcPBM binding intensity (ln)
ATTTATTATTATATCACACATAATATATTAAATGAT [CACACA_site5821]	8.28 ± 0.39
ATTCATTTTTTGGGGGGTACACCCTTTTAAACATTT [XGTACX_site4797]	10.3 ± 0.48
TAAATAAATACATACACACACATACATATATATATA [CACACA_site3129]	9.86 ± 0.26
TAAATATATATATACACACACATACACAAAAAAAAA [CACACA_site3580]	8.73 ± 0.42
CCTTTTTTGTTTTATGCACACCATATAACCAAGGCT [CACACA_site7893]	8.98 ± 0.18
AGTATACTCGGACACACACACACATATATATATATA [CACACA_site5031]	10.3 ± 0.2
AAATATTAAATGGAAAACAAATATATATATCTTAAT [XGTACX_negctrl_site383]	8.56 ± 0.38
TTTATAATAAAATTTTTACACACTTTAAAAAAAAAA [CACACA_site8070]	8.07 ± 0.37
TAATCATAAAAAAATACACACATATATAATATATAT [CACACA_site1983]	8.51 ± 0.3
AAAAAAAAAAAAAAAGTGCATATATAAATATTGTAT [GTGCAC_site9459]	8.62 ± 0.3
GTTAATATACTTAATACACACACGAATATATATAAA [CACACA_site1181]	8.69 ± 0.35
TAAAAATTACTATATGAACACACATGATTAGATATA [CACACA_site9012]	8.43 ± 0.49
TATACATATACATATACACACACACCCATAAATAAA [CACACA_site8372]	9.05 ± 0.38
ATTATTTAGAAATGAGCACACAAAAAGAAGAATTTT [CACACA_site7913]	8.65 ± 0.52
GGTATACACAAGTATACACACATATATATATATATA [CACACA_site9063]	10.2 ± 0.22
AATAAAAAAAAAATAAATTTAATAATAATAATAAAA [CACACA_negctrl_site569]	8.23 ± 0.33
ATTAAATACTTCGATTGTACAATTTTTTTTTTTTTT [XGTACX_site832]	8.59 ± 0.59
ATGCACATTTATAAAAGTACATGTATGTAATATGTT [XGTACX_site830]	8.77 ± 0.33
TATTACACATATTATACACACATATATTATATATAT [CACACA_site4951]	8.69 ± 0.25
TCCACACAATTTATAACATGCAAAAAGGCAATAATA [TGCATGCA_site773]	8.69 ± 0.42
TATATATTAAAAATAGTGCAAAATAATATATATATA [GTGCAC_site9716]	9.845 ± 0.049

From the supplement of paper PMC11417369
